# According to PubChem BioAssay (NCI):
# The panel holds about 79,000 compounds, 15% with a hit somewhere; the sample as a whole holds those more often. Values without a mark were called inactive. Activity calls are given as the source filed them. Rule as the data show it: active = growth inhibition above about 70%; inactive = the rest.
# Test: NCI Yeast Anticancer Drug Screen. Data for the mec2-1 strain (AID 157)
# Conditions: S. cerevisiae mec2-1 strain, at 5.0 µM (retest, dose inferred, filed as 0.5), hits give high values
# Summary of the method: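 Growth inhibition is read against vehicle-treated controls after compound exposure of the mec2-1 yeast strain, which is defective in DNA damage repair or cell cycle control.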
row,Structure (SMILES),growth inhibition
1,Oc1c(Br)cc(Cl)cc1Br,5%
2,COc1ccc(C2Oc3ccc(Cl)cc3C=C2[N+](=O)[O-])cc1OC (stereo not given),91% (active)
3,COC(=O)C(=O)CC(=O)c1cccc(Cl)c1,18%
4,O/N=C(/C[N+]12CN3CN(CN(C3)C1)C2)c1ccc(I)cc1,-4%
5,COc1cc(CCN=Cc2cc(Cl)cc(Cl)c2O)c([N+](=O)[O-])cc1OC,42%
6,COc1ccc2c(c1OC)C1=C(C2=O)c2cc3c(cc2CCN1)OCO3,0%
7,CC(C)(C)[Si](C)(C)OCC1OC(n2cc(I)c(N)nc2=O)C(O[Si](C)(C)C(C)(C)C)C1O[Si](C)(C)C(C)(C)C (stereo not given),9%
8,O=S(=O)(Nc1ccccn1)c1ccc(NCc2c3ccccc3nc3cc(Cl)ccc23)cc1,4%
9,OCc1ccc2c(c1)CC1(C2)Cc2cc3c(cc2C1O)CCC3 (stereo not given),18%
10,COc1cc(C(c2cc3c(cc2O)OCO3)N2CCOCC2)ccc1O (stereo not given),-4%
11,CCCCCCCCCCCCCCSC(=N)N,65%
12,Cc1ccccc1NC(=S)Nc1ccccc1O,-2%
13,c1cc2cc(Cc3ccc4[nH]ccc4c3)ccc2[nH]1,21%
14,N=C(N)c1ccc(-c2ccc(-c3ccc(C(=N)N)cc3)o2)cc1,-6%
15,O=c1oc2c/c(=C\c3ccccc3)c(=O)c3cccc1c3-2,-2%
16,CCCCCCCC(=O)/C=C/c1ccc(C)cc1,-54%
17,COc1ccc(CCC2(C)OCCC(C)O2)cc1 (stereo not given),13%
18,O=C(O)C(SC1=NNC2(C(=O)N1)c1ccccc1-c1ccccc12)SC1=NNC2(C(=O)N1)c1ccccc1-c1ccccc12,-19%
19,CC1(C)NNC(=S)NN1,-3%
20,O=C([O-])c1ccccc1[I+]c1ccc(C2CCCCC2)cc1,2%

row,Structure (SMILES),growth inhibition
1,ClC1=C(Cl)C(Cl)(C(Cl)(Cl)Cl)C(Cl)=C1Cl,100% (active)
2,Cn1nc(N)c2cccnc21,-5%
3,CC(C)(C)c1ccc(-n2c3nc(=O)n(-c4ccccc4C(F)(F)F)c(=O)c-3cc3ccccc32)cc1,3%
4,C/C(=N\Nc1ccccn1)c1ccccn1,61%
5,COc1ccc2c(C)cc(N/N=C(\C)c3ccccn3)nc2c1,-3%
6,CC([NH-])C(=O)O.[Cu+2].[NH-]C(Cc1cnc[nH]1)C(=O)O (stereo not given),-4%
7,COc1ccc(C)cc1NC(=O)ON=C1CCCCC1,35%
8,Oc1c(N(Cc2ccccc2)Cc2ccccc2)ccc2cccnc12,-15%
9,Cc1ccc2[nH]c3cc4ccncc4cc3c2c1,30%
10,Cc1ccc2nn(-c3ccc(O)cc3)nc2c1,16%
11,Oc1ccc2c(ccc3ccccc32)c1,-4%
12,ClCc1ccc2ccc3ccc(CCl)nc3c2n1,67%
13,CC(=O)c1c(O)c2ccc(Cl)cc2[nH]c1=O,36%
14,O=C(c1ccc(Cl)cc1)c1ccc(OCCCOc2ccc(C(=O)c3ccc(Cl)cc3)cc2)cc1,-13%
15,C=C1CC2(C[C@@H](c3ccccc3)O[C@@H](c3ccccc3)C2)OC1=O (stereo not given in full),4%
16,O=C(N=Nc1c(O)[nH]c2ccccc12)C(O)(c1ccccc1)c1ccccc1,19%
17,C/C(=N\O)c1ccc2c3c(ccc([N+](=O)[O-])c13)CC2,-9%
18,N#CS/C(Cl)=C(/C(Cl)=C(Cl)Cl)[N+](=O)[O-],18%
19,N#C/C(=C1C=C/C(=N/O)C=C/1Cl)c1ccccc1,-7%
20,O=C1/C(=C/c2ccc(Cl)c(Cl)c2)CN(C(=O)CCN2CCOCC2)C/C1=C\c1ccc(Cl)c(Cl)c1,99% (active)
